Inconclusive results are not listed. Active and inactive are the calls of the source. Unless noted, the call rests on the fitted dose curve; in most records, active means well fitted curve in the direction sought with a large enough effect in the repeat runs; inconclusive means weak or mixed curves; inactive means no such curve, though single readings can be large; an effect the other way counts as inactive or inconclusive.
What was measured:
[1] = qHTS assay to identify small molecule HDAC inhibitors (AID 1259364);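 further: wild-type HCT-116 cells with endogenous class I/II HDAC activity; top concentration of the series differs between compounds; nearly all actives have a fitted effect of over 45% in size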
Summary of the method: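 After a 2 hr compound incubation (37C, 5% CO2), HCT-116 cells seeded at 1,500/well the day before received HDAC-Glo reagent; signal read as luminescence after 30 min at room temperature.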

[2] = qHTS assay to identify small molecule HDAC inhibitors - cell viability counter screen (AID 1259365); further: series mostly up to about 92 µM; nearly all actives have a fitted effect of over 50% in size
Summary of the method: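 HCT-116 wild-type, overnight attachment; 2hr drug exposure, 37C; CellTiter-Glo luminescent ATP readout after 30min RT.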

[3] = qHTS assay to identify small molecule antagonists of the sonic hedgehog signaling (Shh) pathway - cell viability counter screen (AID 1259367); further: nearly all actives have a fitted effect of over 55% in size
Summary of the method: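 Fluorescence read-out (CellTiter-Fluor, 1 hr at 37C) taken after 23 hr compound treatment of 3T3 Gli1-Luc cells stimulated with conditioned medium. Cells were seeded at 2,000 per well and pre-incubated 4 hr.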

[4] = qHTS assay to identify small molecule agonists of the sonic hedgehog signaling (Shh) pathway (AID 1259368; calls by dose curve;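 further: NIH/3T3-derived 3T3Gli1-Luc cells carrying a stable Gli1-driven firefly luciferase reporter; series mostly up to about 92 µM; nearly all actives have a fitted effect of over 15% in size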)
Summary of the method: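 Stable NIH/3T3 Gli1-Luc reporter clone; 24 hr cpd exposure after a 4 hr settling period; luminescence endpoint.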

[5] = qHTS assay to identify small molecule antagonists of the sonic hedgehog signaling (Shh) pathway (AID 1259369; calls by dose curve; further: nearly all actives have a fitted effect of over 45% in size)
Summary of the method: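 Gli1 transcriptional reporter (firefly Luc) in NIH/3T3 background, conditioned-medium activated. 24hr exposure, luminescence endpoint.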

[6] = target: Estrogen receptor beta (Homo sapiens) (UniProt Q92731); assay: qHTS assay to identify small molecule antagonists of the estrogen receptor beta (ER-beta) signaling pathway (AID 1259378; active means well fitted inhibition curve with a large enough effect in the signal ratio in the repeat runs, not every such curve was filed as active; the % refers to the signal ratio)
Summary of the method: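 ER-beta-UAS-bla HEK293T cells in 2% charcoal-stripped FBS medium treated with compound plus 1nM final 17-beta-estradiol for 16 hr at 37C. Beta-lactamase reporter read by FRET substrate fluorescence after 2 hours at room temperature.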

[7] = qHTS assay to identify small molecule agonists of the androgen receptor (AR) signaling pathway in the presence of an antagonist - cell viability counter screen (AID 1259379);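 further: MDA-kb2 human breast cancer cells carrying an MMTV luciferase reporter; series mostly up to about 92 µM; nearly all actives have a fitted effect of over 25% in size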
Summary of the method: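 Counter screen for cell viability run in parallel with the AR agonist-mode luciferase assay. MDA-kb2 cells were co-treated with nilutamide (3.0uM final) and compounds, then incubated 16 hr at 37C, and CellTiter-Fluor fluorescence was measured.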

[8] = qHTS assay to identify small molecule antagonists of the estrogen receptor beta (ER-beta) signaling pathway - cell viability counter screen (AID 1259382); further: series mostly up to about 92 µM; nearly all actives have a fitted effect of over 55% in size
Summary of the method: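 HEK293T ER-beta-UAS-bla, 2% charcoal-stripped FBS; compounds + 1nM E2 16 hr 37C; CellTiter-Glo luminescence, 30 min RT.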

[9] = target: Estrogen receptor (Homo sapiens) (UniProt P03372); assay: qHTS assay to identify small molecule agonists of the estrogen receptor alpha (ER-alpha) signaling pathway in the presence of an antagonist (AID 1259383; calls by dose curve; further: top concentration of the series differs between compounds; nearly all actives have a fitted effect of over 15% in size)
Summary of the method: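 ER-alpha agonism measured under antagonist challenge: 10.0nM ICI-182,780 (final) plus compound, 15 concentrations, 22hr, VM7Luc4E2 ERE-luciferase cells. Read by luminescence.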

[10] = qHTS assay to identify small molecule agonists or antagonists of the thyroid stimulating hormone receptor (TSHR) signaling pathway - wild type cell line counter screen (AID 1259384; calls by dose curve)
Summary of the method: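 Wild-type Hek293 cells, 800/well, 18 h at 37C, then compound with Ro20-1724 for 30 min RT. cAMP by HTRF (cAMP-d2/anti-cAMP cryptate), 1 h RT, fluorescence read. 15 concentrations, triplicates.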

[11] = target: Progesterone receptor (Homo sapiens) (UniProt P06401); assay: qHTS assay to identify small molecule agonists of the progesterone receptor (PR) signaling pathway (AID 1346784; calls by dose curve; further: nearly all actives have a fitted effect of over 30% in size)
Summary of the method: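 Fluorescence from LiveBLAzer B/G FRET substrate cleavage (2 hr, RT) reported PR activation in PR-UAS-bla HEK 293T cells treated 16 hr at 37C/5% CO2 with compounds; medium contained 2% charcoal-stripped FBS.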

[12] = target: Progesterone receptor (Homo sapiens) (UniProt P06401); assay: qHTS assay to identify small molecule antagonists of the progesterone receptor (PR) signaling pathway (AID 1346795; active means well fitted inhibition curve with a large enough effect in the signal ratio in the repeat runs, not every such curve was filed as active; the % refers to the signal ratio)
Summary of the method: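 Fluorescence intensity measured 2 hr after adding beta-lactamase FRET substrate to PR-UAS-bla HEK293T cells that had been co-treated 16 hr with compound and 1 nM R5020 (final concentration) in 2% charcoal-stripped FBS.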

[13] = qHTS assay to identify small molecule antagonists of the progesterone receptor (PR) signaling pathway - cell viability counter screen (AID 1346798); further: series mostly up to about 92 µM; nearly all actives have a fitted effect of over 50% in size
Summary of the method: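 CellTiter-Glo luminescence; PR-UAS-bla HEK293T, 3,000 cells/well; compound + R5020, 16 hr, 37C/5% CO2; 30 min RT before read.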

[14] = qHTS assay to identify small molecule agonists of the estrogen receptor beta (ER-beta) signaling pathway - cell viability counter screen (AID 1259380); further: nearly all actives have a fitted effect of over 30% in size
Summary of the method: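 In this qHTS counter screen, HEK293T cells carrying an ER-beta/UAS beta-lactamase reporter, grown in 2% charcoal-stripped FBS, received compound for 16 hr; ATP-based CellTiter-Glo luminescence was then read after 30 min at room temperature.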

[15] = qHTS assay to identify small molecule agonists of the estrogen receptor alpha (ER-alpha) signaling pathway in the presence of an antagonist - cell viability counter screen (AID 1259386);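 further: series mostly up to about 92 µM; cells exposed to compounds for 22 h at 37 °C before the viability read; nearly all actives have a fitted effect of over 30% in size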
Summary of the method: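 Steps: 5-day stripped-FBS culture; seed and incubate 24hr; add ICI-182,780 (10.0nM final); pin 15-point compound titration; incubate 22hr at 37C; add CellTiter-Fluor at 21hr; read fluorescence.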

[16] = qHTS assay to identify small molecule agonists of the progesterone receptor (PR) signaling pathway - cell viability counter screen (AID 1346799; calls by dose curve; further: nearly all actives have a fitted effect of over 45% in size)
Summary of the method: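 In parallel with the beta-lactamase readout, cytotoxicity toward PR-UAS-bla HEK293T cells was measured by CellTiter-Glo luminescence following 16 hr compound incubation in 2% charcoal-stripped FBS medium.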

[17] = target: Thyrotropin receptor (Homo sapiens) (UniProt P16473); assay: qHTS assay to identify small molecule antagonists of the thyroid stimulating hormone receptor (TSHR) signaling pathway (AID 1259385; calls by dose curve; further: nearly all actives have a fitted effect of over 20% in size)
Summary of the method: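 TSHR-HEK293 cells (800/well) plated 18 h, then compounds with Ro20-1724 and TSH at 1.5 ng/mL final, 30 min at room temperature. cAMP quantified by HTRF (cAMP-d2/anti-cAMP-cryptate, 1 h); 15 concentrations in triplicate.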

[18] = target: Estrogen receptor beta (Homo sapiens) (UniProt Q92731); assay: qHTS assay to identify small molecule agonists of the estrogen receptor beta (ER-beta) signaling pathway (AID 1259377; active means well fitted activation curve with a large enough effect in the signal ratio in the repeat runs, not every such curve was filed as active; the % refers to the signal ratio)
Summary of the method: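 qHTS in ER-beta-UAS-bla HEK293T cells: 6 hr settling, then 16 hr compound at 37C, then LiveBLAzer substrate 2 h at RT before fluorescence reading.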

[19] = qHTS assay to identify small molecule agonists of the sonic hedgehog signaling (Shh) pathway - cell viability counter screen (AID 1259366); further: nearly all actives have a fitted effect of over 50% in size
Summary of the method: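 Compounds in DMSO were pin-transferred onto 3T3 Gli1-Luc cells that had settled 4hr; plates then stood 24hr at 37C and 5% CO2. One hour before the end, CellTiter-Fluor was added and fluorescence recorded.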

[20] = target: Androgen receptor (Homo sapiens) (UniProt P10275); assay: qHTS assay to identify small molecule agonists of the androgen receptor (AR) signaling pathway in the presence of an antagonist (AID 1259381; calls by dose curve; further: nearly all actives have a fitted effect of over 15% in size)
Summary of the method: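 AR antagonist background: nilutamide 3.0uM final. Cell line: MDA-kb2, MMTV-driven luciferase, responsive to both AR and GR. Exposure 16hr, 37C, no CO2; ONE-Glo luminescence.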

Measured: Potency

Sequence of Progesterone receptor (Homo sapiens) (P06401 whole entry, looked up): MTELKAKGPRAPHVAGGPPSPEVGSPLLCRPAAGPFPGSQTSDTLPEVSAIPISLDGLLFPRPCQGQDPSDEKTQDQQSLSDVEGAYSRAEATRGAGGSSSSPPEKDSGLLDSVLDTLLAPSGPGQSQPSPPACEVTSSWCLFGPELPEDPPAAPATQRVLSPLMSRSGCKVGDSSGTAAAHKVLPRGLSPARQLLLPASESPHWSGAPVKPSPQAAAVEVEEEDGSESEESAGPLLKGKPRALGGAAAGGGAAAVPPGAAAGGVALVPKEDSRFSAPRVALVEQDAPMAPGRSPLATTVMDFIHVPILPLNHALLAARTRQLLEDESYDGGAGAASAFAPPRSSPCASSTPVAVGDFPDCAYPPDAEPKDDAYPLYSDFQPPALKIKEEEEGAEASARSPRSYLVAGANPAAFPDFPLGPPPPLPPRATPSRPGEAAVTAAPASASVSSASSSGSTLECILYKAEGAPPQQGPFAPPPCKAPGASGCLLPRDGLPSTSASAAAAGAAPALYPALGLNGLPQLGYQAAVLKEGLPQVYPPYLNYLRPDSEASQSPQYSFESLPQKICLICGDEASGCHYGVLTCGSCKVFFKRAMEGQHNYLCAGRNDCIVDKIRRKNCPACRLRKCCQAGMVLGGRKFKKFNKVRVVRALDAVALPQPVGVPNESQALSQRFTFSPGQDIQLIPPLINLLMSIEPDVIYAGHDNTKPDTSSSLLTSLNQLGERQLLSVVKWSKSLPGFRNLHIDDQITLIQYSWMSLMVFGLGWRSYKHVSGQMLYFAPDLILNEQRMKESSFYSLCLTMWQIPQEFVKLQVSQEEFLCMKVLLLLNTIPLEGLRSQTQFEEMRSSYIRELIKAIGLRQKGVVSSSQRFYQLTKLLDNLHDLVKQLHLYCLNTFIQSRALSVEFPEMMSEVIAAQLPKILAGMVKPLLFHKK
Sequence of Androgen receptor (Homo sapiens) (P10275 whole entry, looked up): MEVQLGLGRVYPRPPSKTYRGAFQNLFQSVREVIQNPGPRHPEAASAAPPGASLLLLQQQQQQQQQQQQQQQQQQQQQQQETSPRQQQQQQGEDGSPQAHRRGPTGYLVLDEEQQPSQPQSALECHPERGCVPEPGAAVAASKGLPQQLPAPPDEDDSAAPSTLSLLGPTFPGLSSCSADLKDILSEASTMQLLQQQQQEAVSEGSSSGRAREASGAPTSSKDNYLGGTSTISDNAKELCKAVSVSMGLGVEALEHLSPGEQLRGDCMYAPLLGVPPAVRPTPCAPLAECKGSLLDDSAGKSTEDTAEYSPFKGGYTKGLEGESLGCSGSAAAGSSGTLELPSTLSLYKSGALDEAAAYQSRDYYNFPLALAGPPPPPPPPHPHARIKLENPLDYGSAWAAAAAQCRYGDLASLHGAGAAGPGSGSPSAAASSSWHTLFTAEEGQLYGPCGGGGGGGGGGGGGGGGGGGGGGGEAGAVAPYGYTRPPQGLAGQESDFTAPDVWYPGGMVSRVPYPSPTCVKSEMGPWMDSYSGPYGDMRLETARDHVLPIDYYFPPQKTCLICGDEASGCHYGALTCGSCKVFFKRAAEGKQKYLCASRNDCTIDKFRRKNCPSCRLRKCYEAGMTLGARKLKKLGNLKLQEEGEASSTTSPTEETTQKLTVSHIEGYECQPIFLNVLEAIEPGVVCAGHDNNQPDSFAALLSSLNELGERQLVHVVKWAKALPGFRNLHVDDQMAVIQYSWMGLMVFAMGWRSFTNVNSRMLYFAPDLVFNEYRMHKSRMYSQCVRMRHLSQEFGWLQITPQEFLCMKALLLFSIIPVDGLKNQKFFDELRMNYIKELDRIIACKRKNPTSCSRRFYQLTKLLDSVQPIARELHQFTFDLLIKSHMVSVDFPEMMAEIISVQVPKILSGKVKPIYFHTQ
Sequence of Thyrotropin receptor (Homo sapiens) (P16473 whole entry, looked up): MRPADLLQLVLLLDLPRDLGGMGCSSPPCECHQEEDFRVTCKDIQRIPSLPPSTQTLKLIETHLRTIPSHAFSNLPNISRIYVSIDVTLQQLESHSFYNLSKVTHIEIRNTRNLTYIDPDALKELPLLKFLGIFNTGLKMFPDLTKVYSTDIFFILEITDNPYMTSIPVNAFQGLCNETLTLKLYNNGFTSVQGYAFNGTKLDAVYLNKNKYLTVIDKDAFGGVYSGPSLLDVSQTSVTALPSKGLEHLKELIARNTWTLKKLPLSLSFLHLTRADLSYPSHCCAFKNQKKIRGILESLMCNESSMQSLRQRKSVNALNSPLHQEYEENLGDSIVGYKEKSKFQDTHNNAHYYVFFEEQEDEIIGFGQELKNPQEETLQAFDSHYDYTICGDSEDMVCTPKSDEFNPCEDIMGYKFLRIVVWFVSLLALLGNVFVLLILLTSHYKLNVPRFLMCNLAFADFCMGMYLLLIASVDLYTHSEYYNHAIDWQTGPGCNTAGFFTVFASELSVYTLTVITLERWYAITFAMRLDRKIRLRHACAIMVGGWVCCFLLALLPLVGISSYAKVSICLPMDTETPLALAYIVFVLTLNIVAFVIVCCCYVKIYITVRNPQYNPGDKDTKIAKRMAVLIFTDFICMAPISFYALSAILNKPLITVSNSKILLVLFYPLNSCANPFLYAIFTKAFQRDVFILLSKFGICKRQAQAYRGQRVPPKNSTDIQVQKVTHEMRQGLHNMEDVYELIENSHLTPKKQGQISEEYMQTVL
Sequence of Estrogen receptor (Homo sapiens) (P03372 whole entry, looked up): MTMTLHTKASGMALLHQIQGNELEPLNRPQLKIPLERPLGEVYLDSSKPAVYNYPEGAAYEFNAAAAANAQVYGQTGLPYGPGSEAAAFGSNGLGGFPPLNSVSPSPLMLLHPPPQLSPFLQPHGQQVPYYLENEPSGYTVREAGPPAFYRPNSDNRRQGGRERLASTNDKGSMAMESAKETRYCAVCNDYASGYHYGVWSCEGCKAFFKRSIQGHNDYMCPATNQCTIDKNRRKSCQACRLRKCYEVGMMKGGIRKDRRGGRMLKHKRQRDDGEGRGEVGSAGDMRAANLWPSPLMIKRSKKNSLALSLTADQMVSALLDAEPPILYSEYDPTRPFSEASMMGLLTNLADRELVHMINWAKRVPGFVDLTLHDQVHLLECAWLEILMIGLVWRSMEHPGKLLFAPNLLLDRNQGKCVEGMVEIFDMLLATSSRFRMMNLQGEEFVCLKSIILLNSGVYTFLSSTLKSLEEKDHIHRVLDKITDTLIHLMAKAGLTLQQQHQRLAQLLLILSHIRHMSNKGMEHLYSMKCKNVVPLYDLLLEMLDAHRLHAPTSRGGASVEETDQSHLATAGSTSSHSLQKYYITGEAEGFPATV
Sequence of Estrogen receptor beta (Homo sapiens) (Q92731 whole entry, looked up): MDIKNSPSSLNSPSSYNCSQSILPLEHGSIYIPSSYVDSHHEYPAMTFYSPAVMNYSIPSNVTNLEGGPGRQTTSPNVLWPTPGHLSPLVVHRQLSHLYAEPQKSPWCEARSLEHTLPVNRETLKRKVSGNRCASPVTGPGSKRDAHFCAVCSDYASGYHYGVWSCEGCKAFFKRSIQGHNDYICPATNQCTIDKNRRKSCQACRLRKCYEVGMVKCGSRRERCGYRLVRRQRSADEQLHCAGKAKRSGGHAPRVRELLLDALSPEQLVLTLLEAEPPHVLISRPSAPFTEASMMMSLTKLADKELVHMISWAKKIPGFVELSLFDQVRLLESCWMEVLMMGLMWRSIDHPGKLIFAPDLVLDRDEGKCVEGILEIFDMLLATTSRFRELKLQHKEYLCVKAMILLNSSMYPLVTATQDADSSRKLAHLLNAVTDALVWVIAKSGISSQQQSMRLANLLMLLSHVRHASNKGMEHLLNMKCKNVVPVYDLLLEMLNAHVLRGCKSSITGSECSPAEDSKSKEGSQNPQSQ

O=C(Cn1ccnc1[N+](=O)[O-])NCc1ccccc1
not listed: [14] | [15] | [16] | [17] | [18] | [19] | [20]
inactive: all other assays above

CN(C)CCCO[C@@H]1[C@H]2OC(C)(C)O[C@H]2O[C@@H]1C(O)CO (stereo not given in full)
not listed: [6] | [9] | [10] | [11] | [17] | [18] | [19] | [20]
inactive: all other assays above

N#Cc1ccccc1O
not listed: [4] | [6] | [16] | [18] | [19] | [20]
inactive: all other assays above

O=C(CN1CCNCC1)NC1CCCCC1
not listed: [6] | [14] | [18] | [19] | [20]
inactive: all other assays above

Fc1ccccc1
not listed: [6] | [13] | [14] | [16] | [18] | [19] | [20]
inactive: all other assays above

OCC1(CO)COCOC1
not listed: [4] | [9] | [12] | [16] | [17] | [19] | [20]
inactive: all other assays above

COc1cc2c(cc1OC)CN(C(=O)[C@H](C)N[C@@H](CCc1ccccc1)C(=O)O)[C@H](C(=O)O)C2
not listed: [3] | [13] | [19] | [20]
inactive: all other assays above

CC1=C(C(=O)O)N2C(=O)[C@@H](NC(=O)[C@H](N)C3=CCC=CC3)[C@H]2SC1
not listed: [6] | [12] | [13] | [15] | [19] | [20]
inactive: all other assays above

CSc1cnccn1
not listed: [19] | [20]
inactive: all other assays above

CCCCOCCOC(=O)COc1ccc(Cl)cc1Cl
not listed: [10] | [19] | [20]
inactive: all other assays above

NCCOCCN
not listed: [6] | [13] | [17] | [18] | [19] | [20]
inactive: all other assays above

O=C(CCCl)NCCc1ccccc1
not listed: [1] | [9] | [11] | [13] | [15] | [16]
inactive: all other assays above

C=CCN1C[C@H](C(=O)N(CCCN(C)C)C(=O)NCC)C[C@@H]2c3cccc4[nH]cc(c34)C[C@H]21
not listed: [6] | [7] | [10] | [15] | [16] | [17] | [19] | [20]
inactive: all other assays above

COc1cc2c(cc1OC)C(=O)C(CC1CCN(Cc3ccccc3)CC1)C2 (stereo not given)
not listed: [3] | [5] | [6] | [15] | [19]
inactive: all other assays above

CC(S)C(C)S (stereo not given)
not listed: [1]
inactive: all other assays above

[O-][n+]1cccc(/C(Cl)=N/OC[C@@H](O)CN2CCCCC2)c1
not listed: [1] | [5] | [10] | [17]
inactive: all other assays above
